Source: PubChem BioAssay (several laboratories)
Mtb hypoxia inh – Mtb hypoxia fluorescent reporter inhibition; M. tuberculosis hypoxia-regulated fluorescent reporter, fluorescence; fluorescence inhibition, % (test concentration not listed); 300,000 compounds, 0.1% hits; AID 1159583; in the data active = fluorescence inhibition mostly above about 23%, no sharp cut-off; inactive = mostly below about 17%
Mtb bLac sens – beta-lactam sensitization of Mtb H37Rv; M. tuberculosis H37Rv growth with meropenem, percent inhibition; inhibition, % at 25 µM; 330,000 compounds, 0.27% hits; AID 434955;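 note: growth measured after seven days incubation then overnight dye step; 0% = bacteria only wells and 100% = bacteria with antibiotic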
UGM FP inh – inhibitors of M. tuberculosis UDP-galactopyranose mutase; purified UGM, fluorescence polarization probe displacement; inhibition, % at 10 µM; 320,000 compounds, 0.06% hits; AID 504406; in the data active = inhibition above about 10%, passing the limit was not always enough
RecA splice inh – Mtb RecA intein splicing inhibition; cell-free RecA intein splicing, fluorescence; inhibition, % (test concentration not listed); 290,000 compounds, 0.75% hits; in the data active = inhibition above about 30%;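 note: 0% = vehicle wells and 100% = reference inhibitor control wells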
Target sequence (P9WHJ3 whole entry, looked up, canonical isoform): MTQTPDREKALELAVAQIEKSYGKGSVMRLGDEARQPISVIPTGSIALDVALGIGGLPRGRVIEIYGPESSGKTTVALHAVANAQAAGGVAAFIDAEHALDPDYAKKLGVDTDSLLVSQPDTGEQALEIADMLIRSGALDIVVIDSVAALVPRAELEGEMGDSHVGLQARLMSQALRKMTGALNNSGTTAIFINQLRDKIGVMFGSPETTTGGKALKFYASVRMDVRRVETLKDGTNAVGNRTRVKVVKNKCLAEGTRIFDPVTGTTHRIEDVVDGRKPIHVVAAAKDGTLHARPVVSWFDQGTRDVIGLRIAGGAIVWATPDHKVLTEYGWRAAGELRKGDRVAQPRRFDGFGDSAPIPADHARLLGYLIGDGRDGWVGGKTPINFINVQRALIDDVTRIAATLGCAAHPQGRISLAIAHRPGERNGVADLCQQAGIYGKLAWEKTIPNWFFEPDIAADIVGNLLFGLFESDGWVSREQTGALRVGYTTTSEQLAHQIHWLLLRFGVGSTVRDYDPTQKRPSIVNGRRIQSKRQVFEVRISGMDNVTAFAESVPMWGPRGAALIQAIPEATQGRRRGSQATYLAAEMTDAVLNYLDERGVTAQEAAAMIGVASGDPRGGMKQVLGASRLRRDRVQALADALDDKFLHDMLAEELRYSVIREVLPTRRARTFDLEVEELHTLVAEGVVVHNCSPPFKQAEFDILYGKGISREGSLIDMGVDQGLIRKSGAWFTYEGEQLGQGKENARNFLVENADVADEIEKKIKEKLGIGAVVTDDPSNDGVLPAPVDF
FadD28 FP inh – inhibitors of Mycobacterium tuberculosis FadD28 bisubstrate binding; inhibition, % at 12.5 µM; 360,000 compounds, 0.22% hits; FadD28 bisubstrate probe binding, fluorescence polarization; in the data active = inhibition above about 8.5%, passing the limit was not always enough
Rv3671c protease – inhibits the M. tuberculosis serine protease Rv3671c; P9WHR9; inhibition, % at 5.96 µM; 320,000 compounds, 0.048% hits; in the data active = inhibition above about 38%;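 note: extracellular domain of Rv3671c used as enzyme; 0% = enzyme with DMSO and 100% = no enzyme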
GFP chromo cs – counter-screen GFP chromophore formation inhibition. shares compounds with RecA splice inh. EC50, µM. AID 434968. 2,100 compounds, 83% hits. cell-free GFP chromophore formation, fluorescence
Numbers without * were called inactive. In the library only some 0.92% were active in any assay of this set; here they are far more common. Unless noted, the rule behind the calls is not given here.

What do the screens show for `COc1ccc(CN(CCC(c2ccccc2)c2ccc(OC(C)C)cc2)C(=O)CCl)cc1OC` (stereo not drawn)?
Mtb hypoxia inh: 15; Mtb bLac sens: 99; UGM FP inh: 2; RecA splice inh: 83*; FadD28 FP inh: -4; Rv3671c protease: -1; GFP chromo cs: 0.4*

What do the screens show for `CC1=CC(=Nc2c(C)n(C)n(-c3ccccc3)c2=O)C=CC1=O`?
Mtb bLac sens: 0; UGM FP inh: -2; RecA splice inh: 57*; Rv3671c protease: 13; GFP chromo cs: 27*

How did O=[N+]([O-])c1cc([N+](=O)[O-])c2cc3ccccc3nc2c1 do in these assays?
Mtb bLac sens: 100; UGM FP inh: 3; RecA splice inh: 93*; FadD28 FP inh: -3; Rv3671c protease: 3; GFP chromo cs: 4.9*

How did CCCc1[nH][nH]c(=O)c1C(c1ccc(Br)cc1)C(C#N)C#N (stereo not drawn) do in these assays?
Mtb hypoxia inh: 7; Mtb bLac sens: -4; UGM FP inh: 2; RecA splice inh: 66*; FadD28 FP inh: -6; Rv3671c protease: -7; GFP chromo cs: 11*

Results for COc1ccc(Cc2nc(=S)[nH][nH]2)cc1Br ?
Mtb hypoxia inh: 13; Mtb bLac sens: -3; UGM FP inh: -3; FadD28 FP inh: -3; Rv3671c protease: 11

Results for COc1cccc(C=NNC(=O)C[n+]2ccccc2)c1O ?
Mtb hypoxia inh: 6

How did CCCc1cc(=O)[nH]c2nnc(SCC(=O)Nc3ccc(NC(C)=O)cc3)n12 do in these assays?
Mtb hypoxia inh: 1; Mtb bLac sens: -3; UGM FP inh: 2; RecA splice inh: 1; FadD28 FP inh: -4; Rv3671c protease: 1

Results for COc1cccc(/C=C(/C#N)c2ccc(F)cc2)c1OCc1cccc(C(=O)O)c1 ?
Mtb hypoxia inh: 10; Mtb bLac sens: 5; UGM FP inh: 1; RecA splice inh: 0; FadD28 FP inh: -4; Rv3671c protease: -10

What do the screens show for `Cc1nn(-c2ccccc2)c2c1C(c1ccco1)C(C#N)=C(N)O2` (stereo not drawn)?
Mtb hypoxia inh: -8; Mtb bLac sens: -12; UGM FP inh: 0; RecA splice inh: 68*; FadD28 FP inh: -3; Rv3671c protease: -23; GFP chromo cs: 18*

Results for CCC(C)NC(=O)C1c2ccccc2C(=O)N1Cc1ccc(F)cc1 (stereo not drawn) ?
Mtb hypoxia inh: 4; Mtb bLac sens: 3; UGM FP inh: 0; RecA splice inh: -2; FadD28 FP inh: 0; Rv3671c protease: -3

Results for COc1ccc(C(=O)Nc2c(O)ccc3ccccc23)cc1 ?
Mtb hypoxia inh: 1; Mtb bLac sens: 34; UGM FP inh: 3; RecA splice inh: 0; FadD28 FP inh: -4; Rv3671c protease: -5

How did COC(=O)CCS(=O)(=O)c1nc(-c2ccccc2)cc(C(F)(F)F)n1 do in these assays?
Mtb hypoxia inh: 9; Mtb bLac sens: 99; UGM FP inh: -2; RecA splice inh: 67*; FadD28 FP inh: -3; Rv3671c protease: 0; GFP chromo cs: 11*

What do the screens show for `COc1ccc(Cl)cc1C(=O)NN=C1CCCC1`?
Mtb hypoxia inh: -13; Mtb bLac sens: -6; UGM FP inh: 1; RecA splice inh: -1; FadD28 FP inh: -3; Rv3671c protease: 1

How did CC(=O)Cc1cc(O)c2ccccc2c1OC(=O)c1ccc(Br)cc1 do in these assays?
Mtb hypoxia inh: -2; Mtb bLac sens: 1; UGM FP inh: 3; FadD28 FP inh: -3; Rv3671c protease: -4

How did COc1cc(NC(=O)CN(C)S(=O)(=O)c2ccc3c(c2)CCC(=O)N3)cc(OC)c1 do in these assays?
Mtb hypoxia inh: -5; Mtb bLac sens: -3; UGM FP inh: -3; RecA splice inh: -3; FadD28 FP inh: -5; Rv3671c protease: 10

How did Cn1c(=O)c(N)c2c3c(c(Br)ccc31)C(=O)c1ccccc1-2 do in these assays?
Mtb hypoxia inh: 2; Mtb bLac sens: 26; UGM FP inh: 15*; RecA splice inh: -8; FadD28 FP inh: -2; Rv3671c protease: 20

Results for Cc1[nH]nc2c1C(c1cn[nH]c1-c1ccc(F)cc1)C(C#N)=C(N)O2 (stereo not drawn) ?
Mtb bLac sens: 4; UGM FP inh: 0; RecA splice inh: 65*; FadD28 FP inh: -1; Rv3671c protease: 6; GFP chromo cs: 18*

What do the screens show for `O=C(CCl)NN=C(c1ccccc1)c1ccccc1`?
Mtb hypoxia inh: 18; Mtb bLac sens: 99; UGM FP inh: 2; RecA splice inh: 59*; FadD28 FP inh: -1; Rv3671c protease: 5; GFP chromo cs: 26*

What do the screens show for `COc1cc(C(c2c(C)[nH][nH]c2=O)c2c(C)[nH][nH]c2=O)ccc1OS(=O)(=O)c1ccc(C)cc1`?
Mtb hypoxia inh: 4; Mtb bLac sens: -5; UGM FP inh: -2; RecA splice inh: 98*; FadD28 FP inh: -2; Rv3671c protease: -7; GFP chromo cs: 0.44*

What do the screens show for `CCCc1c(C(=O)N/N=C/c2ccoc2)nnn1-c1nonc1N`?
FadD28 FP inh: -1

How did C(=N\Nc1nncc2ccccc12)/c1ccccn1 do in these assays?
Mtb bLac sens: 7; UGM FP inh: -2; RecA splice inh: 38*; FadD28 FP inh: 0; Rv3671c protease: -6; GFP chromo cs: 10*

How did COC(=O)Cc1[nH]nc2c1C(c1ccc(O)c(OC)c1)C(C#N)=C(N)O2 (stereo not drawn) do in these assays?
Mtb hypoxia inh: 10; Mtb bLac sens: -3; UGM FP inh: -2; RecA splice inh: 77*; FadD28 FP inh: 1; Rv3671c protease: 4; GFP chromo cs: 31*

How did CC1CC(=O)c2c(cc3c(-c4c(O)cc(O)c5c(O)c6c(cc45)OC(C)CC6=O)c(O)cc(O)c3c2O)O1 (stereo not drawn) do in these assays?
Mtb bLac sens: 14; UGM FP inh: 5; RecA splice inh: 96*; FadD28 FP inh: 13*; Rv3671c protease: 35; GFP chromo cs: 2.5*

What do the screens show for `Cc1cc(SCC(=O)c2ccc(Cl)cc2)nc(=O)[nH]1`?
Mtb hypoxia inh: -4; Mtb bLac sens: 5; UGM FP inh: 2; RecA splice inh: 2; FadD28 FP inh: -2; Rv3671c protease: 5

What do the screens show for `CCCSc1nnc(NC(=O)CSc2sc3c(O)cc(=O)[nH]c3c2C#N)s1`?
Mtb hypoxia inh: 2; Mtb bLac sens: -7; UGM FP inh: 1; RecA splice inh: 7; FadD28 FP inh: 16*; Rv3671c protease: -10

What do the screens show for `Cn1c(=O)c2c(nc(SCc3ccccc3)n2Cc2ccc(Cl)cc2)n(C)c1=O`?
Mtb bLac sens: 38; UGM FP inh: 1; RecA splice inh: -5; FadD28 FP inh: 0; Rv3671c protease: 8

What do the screens show for `O=S1(=O)CCC(=NNc2ccccc2)c2ccsc21`?
Mtb hypoxia inh: 13
